Data from PubChem BioAssay AID1159580 (chemical genetic matrix, 2015).
Values joined by “and” are separate entries in the source; they are usually repeats but may differ in a detail not shown here. Equal values may be shown once. About 2,000 (36%) of roughly 5,500 compounds were called active. Another 18% or so got no clear call; they are omitted. Rule as the data show it: active = normalized growth mostly below about 0.91 (no sharp cut-off); inconclusive = no clear call, values can overlap the other calls; inactive = mostly above about 0.92. Some of the results follow.

Test: chemical genetic growth profiling, strain panel (AID 1159580);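 also: tested at 20 µM; growth read once vehicle control cultures reached saturation at 30 °C; 1 = growth at the plate median or of vehicle wells; lower values mean less growth of the strain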
Conditions: S. cerevisiae deletion strains, growth OD

Measured: normalized growth

NC(=O)N1c2ccccc2C=Cc2ccccc21
inactive: locus YAL013W, strain DEP1, active compounds read low 1 | locus YAL021C, strain ccr4, active compounds read low 1.03 | locus YAL026C, strain drs2, active compounds read low 1.02 | locus YAL030W, strain snc1, active compounds read low 1.04 | locus YAL040C, strain CLN3, active compounds read low 1.01 | locus YBL061C, strain skt5, active compounds read low 1.03 | locus YBR009C, strain hhf1, active compounds read low 1.02 | locus YBR021W, strain FUR4, active compounds read low 1.03 | locus YBR023C, strain chs3, active compounds read low 1.02 | locus YBR171W, strain sec66, active compounds read low 1.03 | locus YBR229C, strain ROT2, active compounds read low 1.03 | locus YBR231C, strain swc5, active compounds read low 1.04 | locus YBR279W, strain paf1, active compounds read low 1.02 | locus YCL011C, strain gbp2, active compounds read low 1.02 | locus YCL016C, strain dcc1, active compounds read low 1.02 | locus YCL029C, strain bik1, active compounds read low 1.01 | locus YCL061C, strain MRC1, active compounds read low 1.02 | locus YCL069W, strain vba3, active compounds read low 1.03 | locus YCR088W, strain abp1, active compounds read low 1.01 | locus YDL005C, strain med2, active compounds read low 1.02 | locus YDL035C, strain GPR1, active compounds read low 1.07 | locus YDL040C, strain nat1, active compounds read low 1.03 | locus YDL074C, strain BRE1, active compounds read low 1.03 | locus YDL101C, strain DUN1, active compounds read low 1.01 | locus YDL185W, strain tfp1, active compounds read low 0.963 | locus YDL192W, strain arf1, active compounds read low 0.996 | locus YDR001C, strain nth1, active compounds read low 1.01 | locus YDR069C, strain doa4, active compounds read low 1.04 | locus YDR101C, strain arx1, active compounds read low 1.01 | locus YDR137W, strain rgp1, active compounds read low 1.07 | locus YDR159W, strain sac3, active compounds read low 1.03 | locus YDR162C, strain NBP2, active compounds read low 1.03 | locus YDR195W, strain ref2 1.06 | locus YDR297W, strain sur2, active compounds read low 1.02 | locus YDR318W, strain mcm21, active compounds read low 1.01 | locus YDR334W, strain swr1, active compounds read low 1.03 | locus YDR335W, strain msn5, active compounds read low 1.02 | locus YDR363W, strain ESC2, active compounds read low 1 | locus YDR388W, active compounds read low 1.01 | locus YDR392W, strain spt3, active compounds read low 0.984 | locus YDR502C, strain sam2, active compounds read low 0.993 | locus YEL003W, strain gim4, active compounds read low 1.02 | locus YEL037C, strain rad23, active compounds read low 1.02 | locus YEL061C, strain CIN8 (second series), active compounds read low 1.01 | locus YEL061C, strain CIN8, active compounds read low 1.01 | locus YER002W, strain NOP16, active compounds read low 1.04 | locus YER015W, strain faa2, active compounds read low 1.03 | locus YER016W, strain bim1, active compounds read low 1.02 | locus YER110C, active compounds read low 0.979 | locus YER111C, strain swi4, active compounds read low 1.03 | locus YER155C, strain BEM2 (second series), active compounds read low 1.01 | locus YER155C, strain BEM2, active compounds read low 1.01 | locus YER167W, strain BCK2, active compounds read low 1.01 | locus YFR010W, strain ubp6, active compounds read low 1.05 | locus YGL078C, strain dbp3, active compounds read low 0.991 | locus YGL086W, strain mad1, active compounds read low 1.01 | locus YGL167C, strain pmr1, active compounds read low 1.03 | locus YGL173C, strain kem1, active compounds read low 1.04 | locus YGL227W, strain vid30, active compounds read low 1.01 | locus YGL240W, strain doc1, active compounds read low 1.02 | locus YGL248W, strain PDE1, active compounds read low 1.05 | locus YGL253W, strain hxk2, active compounds read low 1.01 | locus YGR078C, strain PAC10, active compounds read low 1.02 and 1.01 | locus YGR135W, strain pre9, active compounds read low 0.99 | locus YGR252W, strain gcn5, active compounds read low 1.06 | locus YHR013C, strain ard1, active compounds read low 1.02 | locus YHR027C, strain rpn1, active compounds read low 1.02 | locus YHR030C, strain SLT2, active compounds read low 1.01 and 1 | locus YHR079C, strain IRE1 (second series), active compounds read low 0.98 | locus YHR079C, strain IRE1, active compounds read low 0.99 | locus YHR094C, strain hxt1, active compounds read low 1 | locus YHR129C, strain ARP1, active compounds read low 0.997 | locus YHR142W, strain chs7, active compounds read low 1.02 | locus YHR200W, strain rpn10, active compounds read low 0.995 | locus YIL066C, strain RNR3, active compounds read low 1.04 | locus YIL073C, strain SPO22, active compounds read low 1.05 | locus YIL125W, strain kgd1, active compounds read low 1 | locus YIR030C, strain dcg1, active compounds read low 0.976 | locus YJL092W, strain hpr5, active compounds read low 1.03 | locus YJL095W, strain BCK1 (second series), active compounds read low 1.03 | locus YJL095W, strain BCK1, active compounds read low 0.972 and 0.988 | locus YJL115W, strain asf1, active compounds read low 1.03 | locus YJL129C, strain trk1, active compounds read low 1.04 | locus YJL134W, strain LCB3, active compounds read low 1.02 | locus YJL154C, strain vps35, active compounds read low 1.01 | locus YJL164C, strain tpk1, active compounds read low 1.01 | locus YJL166W, strain qcr8, active compounds read low 1.02 | locus YJL168C, strain set2, active compounds read low 0.994 | locus YJL187C, strain SWE1 (second series), active compounds read low 1.02 | locus YJR043C, strain POL32, active compounds read low 1.09 | locus YJR066W, strain TOR1, active compounds read low 0.99 | locus YKL009W, strain mrt4, active compounds read low 0.918 | locus YKL068W, active compounds read low 1.01 | locus YKL085W, strain MDH1 (second series), active compounds read low 0.986 | locus YKL085W, strain MDH1, active compounds read low 0.986 | locus YKL160W, strain elf1, active compounds read low 1.03 | locus YKR001C, strain vps1, active compounds read low 0.989 | locus YKR026C, strain gcn3, active compounds read low 1.01 | locus YKR091W, strain srl3, active compounds read low 1.01 | locus YLL001W, strain dnm1, active compounds read low 1.02 | locus YLL026W, active compounds read low 1.03 | locus YLL041C, strain sdh2, active compounds read low 1.02 | locus YLR027C, strain aat2, active compounds read low 1.02 | locus YLR039C, strain RIC1, active compounds read low 1.09 | locus YLR058C, strain SHM2, active compounds read low 1.01 | locus YLR102C, strain apc9, active compounds read low 1.01 | locus YLR113W, strain HOG1, active compounds read low 0.972 | locus YLR221C, strain rsa3, active compounds read low 1.01 | locus YLR258W, strain gsy2, active compounds read low 1.02 | locus YLR262C, strain YPT6 (second series), active compounds read low 1.03 | locus YLR262C, strain YPT6, active compounds read low 1.1 | locus YLR268W, strain sec22, active compounds read low 0.993 | locus YLR320W, strain mms22, active compounds read low 1.03 | locus YLR330W, strain CHS5, active compounds read low 1 | locus YLR342W, strain FKS1 (second series), active compounds read low 1.12 | locus YLR342W, strain FKS1, active compounds read low 1.03 | locus YLR357W, strain rsc2, active compounds read low 1.09 | locus YLR370C, strain arc18, active compounds read low 1.02 | locus YLR371W, strain rom2, active compounds read low 0.994 | locus YLR384C, strain iki3, active compounds read low 1.02 | locus YLR418C, strain cdc73, active compounds read low 0.959 | locus YML016C, strain PPZ1, active compounds read low 1.02 | locus YML032C, strain rad52, active compounds read low 1 | locus YML120C, strain ndi1, active compounds read low 1.03 | locus YML124C, strain tub3, active compounds read low 0.998 | locus YMR058W, strain fet3, active compounds read low 1.01 | locus YMR078C, strain ctf18, active compounds read low 0.989 | locus YMR125W, strain sto1, active compounds read low 1.03 | locus YMR129W, active compounds read low 1.01 | locus YMR205C, strain PFK2, active compounds read low 1.03 | locus YMR223W, strain ubp8, active compounds read low 0.993 | locus YMR231W, strain pep5, active compounds read low 1.03 | locus YMR263W, strain SAP30, active compounds read low 1.01 | locus YMR307W, strain GAS1, active compounds read low 1.18 | locus YNL067W, strain RPL9B, active compounds read low 1.02 | locus YNL071W, strain lat1, active compounds read low 1.02 | locus YNL128W, strain TEP1, active compounds read low 1 | locus YNL175C, strain NOP13, active compounds read low 1.05 | locus YNL183C, strain NPR1, active compounds read low 0.948 | locus YNL197C, strain WHI3, active compounds read low 1.03 | locus YNL209W, strain ssb2, active compounds read low 1.02 | locus YNL224C, strain SQS1, active compounds read low 1.02 | locus YNL233W, strain BNI4, active compounds read low 0.981 | locus YNL248C, strain rpa49, active compounds read low 1.05 | locus YNL250W, strain rad50, active compounds read low 0.98 | locus YNL271C, strain bni1, active compounds read low 0.977 | locus YNL298W, strain CLA4, active compounds read low 0.976 | locus YNL307C, strain MCK1, active compounds read low 1 | locus YNL322C, strain KRE1 (second series), active compounds read low 1.03 | locus YNL322C, strain KRE1, active compounds read low 1.01 | locus YNR049C, strain mso1, active compounds read low 1.03 | locus YNR052C, strain pop2, active compounds read low 0.994 | locus YOL006C, strain TOP1, active compounds read low 1.02 | locus YOL012C, strain htz1 1.53 | locus YOL147C, strain pex11, active compounds read low 0.998 | locus YOR001W, strain rrp6, active compounds read low 1.04 | locus YOR061W, strain CKA2, active compounds read low 1.01 | locus YOR069W, strain VPS5, active compounds read low 1.04 | locus YOR070C, strain gyp1, active compounds read low 1.03 | locus YOR080W, strain dia2, active compounds read low 1.04 | locus YOR083W, strain WHI5 (second series), active compounds read low 0.999 | locus YOR083W, strain WHI5, active compounds read low 1.03 | locus YOR106W, strain vam3, active compounds read low 1.04 | locus YOR136W, strain idh2, active compounds read low 0.997 | locus YOR144C, strain elg1, active compounds read low 1 | locus YOR184W, strain ser1, active compounds read low 0.981 | locus YOR231W, strain MKK1, active compounds read low 1 | locus YOR265W, strain rbl2, active compounds read low 1.03 | locus YOR270C, strain vph1, active compounds read low 1.1 | locus YOR290C, strain snf2, active compounds read low 1.01 | locus YOR316C, strain cot1, active compounds read low 0.998 | locus YPL051W, strain arl3, active compounds read low 1.03 | locus YPL055C, strain LGE1, active compounds read low 1.01 | locus YPL078C, strain atp4, active compounds read low 1.02 | locus YPL106C, strain sse1, active compounds read low 1.05 | locus YPL240C, strain hsp82, active compounds read low 1.02 | locus YPL241C, strain CIN2, active compounds read low 1.02 and 1.01 | locus YPL256C, strain CLN2, active compounds read low 1 | locus YPR119W, strain clb2, active compounds read low 0.996 | locus YPR141C, strain kar3, active compounds read low 0.992 | locus YPR163C, strain tif3, active compounds read low 1 | locus YPR167C, strain met16, active compounds read low 0.991 | strain wtn01, active compounds read low 1.01
